Sampled rows, rich in hits. Any-hit rate of the full collection: about 1.3%.
EPAC2 agonist: qHTS for Agonist of cAMP-regulated guanine nucleotide exchange factor 4 (EPAC2): primary screen | Potency, µM (highest dose often 154 µM), most hits filed as activators | actives 0.079% (n = 360,000) | EPAC2 activation, biochemical qHTS; response scale: 100% = 6.5 mM cAMP response | AID 720711, 2013; note: nearly all actives have a fitted effect of over 50% in size
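Compounds were added across a concentration range to EPAC2 (100 nM), RAP1B-BODIPY-GDP (250 nM) and GDP (50 uM). After 5 min at room temperature, fluorescence was recorded at 5-min intervals for 30 min.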
EPAC2 antagonist: qHTS for Antagonist of cAMP-regulated guanine nucleotide exchange factor 2 (EPAC2): primary screen. EPAC2 GEF exchange of Rap1B-BODIPY-GDP, fluorescence. Potency, µM (titrated, usually from 114 µM), actives largely listed as inhibitors. actives 0.18% (n = 360,000); note: nearly all actives have a fitted effect of over 45% in size
EPAC1 antag: qHTS for Antagonist of cAMP-regulated guanine nucleotide exchange factor 3 (EPAC1): primary screen. Rap guanine nucleotide exchange factor 3 (Homo sapiens), O95398. AID 720709, 2013. actives 0.14% (n = 360,000). EPAC1 GEF assay, Rap1b-BODIPY-GDP exchange fluorescence. Potency, µM (top dose mostly 115 µM), hits mostly inhibitors; note: nearly all actives have a fitted effect of over 50% in size
12-LOX inh: Primary qHTS assay for inhibitors of human arachidonate 12S-lipoxygenase (ALOX12): Round 2; Polyunsaturated fatty acid lipoxygenase ALOX12 (Homo sapiens), P18054; purified 12hLO, xylenol orange hydroperoxide absorbance; Potency, µM (series often up to 108 µM), usual class: inhibitors; actives 1.1% (n = 580,000); AID 1671190, 2021
Target sequence (P18054 whole entry, looked up): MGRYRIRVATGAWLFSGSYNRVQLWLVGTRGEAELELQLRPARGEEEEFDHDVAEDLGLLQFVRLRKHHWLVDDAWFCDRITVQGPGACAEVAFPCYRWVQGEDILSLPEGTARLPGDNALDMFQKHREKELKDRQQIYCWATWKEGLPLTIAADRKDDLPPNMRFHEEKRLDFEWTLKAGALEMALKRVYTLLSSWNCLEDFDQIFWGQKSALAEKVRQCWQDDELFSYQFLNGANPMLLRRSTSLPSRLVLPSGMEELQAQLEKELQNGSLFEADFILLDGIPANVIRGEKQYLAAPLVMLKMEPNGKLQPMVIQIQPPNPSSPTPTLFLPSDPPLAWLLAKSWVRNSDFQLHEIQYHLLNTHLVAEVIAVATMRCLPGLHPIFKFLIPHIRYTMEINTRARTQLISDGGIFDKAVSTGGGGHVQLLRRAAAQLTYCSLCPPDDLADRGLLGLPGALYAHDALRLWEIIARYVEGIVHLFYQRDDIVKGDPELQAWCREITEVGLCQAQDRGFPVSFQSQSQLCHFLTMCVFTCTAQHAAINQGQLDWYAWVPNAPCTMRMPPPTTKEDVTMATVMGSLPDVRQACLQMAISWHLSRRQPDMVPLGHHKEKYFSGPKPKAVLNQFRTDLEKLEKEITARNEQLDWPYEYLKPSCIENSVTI
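Hydroperoxide product was detected by ferrous iron/xylenol orange as the 573 to 405 nm absorbance ratio. Arachidonic acid at 40 uM (final) was turned over for 30 min at room temperature by 150 nM human 12hLO, pH 7.0 Hepes buffer, after 15 min compound preincubation.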
EPAC1 agonist: qHTS for Agonist of cAMP-regulated guanine nucleotide exchange factor 3 (EPAC1): primary screen; Rap guanine nucleotide exchange factor 3 (Homo sapiens), O95398; EPAC1 agonist qHTS, biochemical assay; response scale: 100% = response to 6.5 mM cAMP; Potency, µM (doses to about 154 µM), hits mostly activators; actives 0.073% (n = 360,000); AID 720707, 2013; note: nearly all actives have a fitted effect of over 60% in size
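EPAC1 100 nM, Rap1B–BODIPY-GDP 250 nM, unlabeled GDP 50 uM; compound titration; 5 min RT; kinetic read ex480/em540 at 5-min intervals ×30 min; data normalized to 6.5 mM cAMP agonist control.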
USP1-UAF1 inh: Inhibitors of USP1/UAF1: Primary Screen. Potency, µM (series often up to 57.1 µM), hits mostly inhibitors. recombinant USP1/UAF1, Ub-Rhodamine cleavage fluorescence. Ubiquitin carboxyl-terminal hydrolase 1 (Homo sapiens), O94782. actives 0.23% (n = 390,000). AID 743255, 2014; note: nearly all actives have a fitted effect of over 60% in size
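High-throughput fluorogenic screen: 1nM USP1/UAF1 complex, Ub-Rho substrate 150nM final, 50mM HEPES pH 7.8 with 0.5mM EDTA, 0.1 mg/ml BSA, 1mM TCEP and 0.01% Tween-20.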
A number is an active result; n = inactive; u = inconclusive; x = no result shown. Calls come from the whole dose curve; as a rule, active = well fitted curve in the direction sought with a large enough effect; inconclusive = small, poorly fitted or top-dose-only effect, or another doubt; inactive = no such curve, though single readings can be large; an effect the other way counts as inactive or inconclusive.

SMILES | EPAC2 agonist | EPAC2 antagonist | EPAC1 antag | 12-LOX inh | EPAC1 agonist | USP1-UAF1 inh
O=C(O)C(c1c[nH]c2cc(F)ccc12)N1CCN(Cc2cccc3ccccc23)CC1 (centres undefined) | x | x | x | 39.8µM | x | x
O=C(NC1CCN(c2cc(C(F)(F)F)ncn2)CC1)c1ccccc1 | x | x | x | 44.7µM | x | x
Cc1nc(NC(=O)c2cc(F)ccc2Br)sc1C | x | x | x | n | x | x
COCCN1CCC2(C1)CN(C)c1ccc(C(=O)Nc3ccccc3)cc12 (centres undefined) | x | x | x | n | x | x
CCc1c(C)sc(NC(=O)C2CCC2)c1C#N | x | x | x | 13µM | x | x
Cc1cccc(-c2nc3cc(NC(=O)/C=C/c4ccco4)ccc3o2)c1 | x | x | x | 11.2µM | x | x
O=C(NC(=S)NCc1ccccc1)c1ccccc1 | n | n | n | 40µM | n | n
CC(NC(=O)c1ccc(C(C)(C)C)cc1)C(=O)N1CCC2(CC1)NCCc1[nH]cnc12 (centres undefined) | x | x | x | n | x | x
CC(=O)Nc1ccc(NC(=O)C(C)Cl)cc1 (centres undefined) | x | x | x | n | x | x
O=C1NCc2ccccc2CC12CCN(Cc1ccc(Cl)cc1)C2 (centres undefined) | x | x | x | 22µM | x | x
O=c1[nH]c2ccc(-c3csc(NC4CC4)n3)cc2[nH]1 | x | x | x | 18µM | x | x
Cc1c(C(=O)N(C)c2ccccc2)nnn1-c1ccccc1F | x | x | x | n | x | x
O=C(NC(=S)Nc1ccccc1N1CCOCC1)c1ccc(-c2ccccc2F)o1 | n | n | n | 25µM | n | n
CCCCOC(=O)c1nc2ccccc2nc1NCc1ccccc1OC | x | x | x | n | x | x
COc1ccc(-c2cc(N3CCCC(NC(=O)c4sccc4C)C3)n[nH]2)cc1 (centres undefined) | x | x | x | n | x | x
CCOC(=O)c1cccn1C1C(=O)N(Cc2ccc(Cl)nc2)c2ccc(F)cc21 (centres undefined) | x | x | x | n | x | x
Clc1ccc(C2Nc3cccc4cccc(c34)N2)cc1 | n | u | n | 4.5µM | n | n
CN(Cc1ccccc1)c1nc2c(c(=O)n(C)c(=O)n2C)n1Cc1c(Cl)cccc1Cl | x | x | x | n | x | x
O=C(N/N=C/c1cccc2ccccc12)c1cccnc1 | n | n | u | 11µM | n | n
CCc1ccc(S(=O)(=O)Nc2ccc(N3CCN(C)CC3)cc2)cc1 | n | n | n | u | n | n
CCN(CC)c1ccc2cc(-c3nc4ccccc4[nH]3)c(=O)oc2c1 | n | n | n | x | u | n
O=C(CSc1nc2ccccc2s1)Nc1cc(S(=O)(=O)N2CCOCC2)ccc1O | n | n | n | 22µM | n | n
CC1CCCN(c2ccc3ncccc3c2[N+](=O)[O-])C1 (centres undefined) | x | x | x | n | x | x
O=C1Nc2ccc(-c3ccc4c(c3)OCO4)cc2C(=O)N2CCN(C(=O)c3cccs3)C[C@@H]12 | x | x | x | n | x | x
O=C(O)COc1ccc(/C=N/NC(=O)c2ccc(-c3csc(Nc4ccc(Cl)cc4)n3)cc2)cc1 | n | u | 7.9µM | u | n | u
CCC(C(=O)Nc1ccc(OC)cc1)n1nnc(C(=O)OC)c1C(=O)OC (centres undefined) | x | x | x | n | x | x
O=C(/C=C/c1ccc(Cl)cc1Cl)Nc1ccccc1C(F)(F)F | x | x | x | n | x | x
CCOC(=O)CSC(C(=O)NC(N)=O)C(C)C (centres undefined) | x | x | x | n | x | x

Bioassay records from PubChem BioAssay.
